In PubChem BioAssay (NCI):
Compounds without any hit were thinned out: in the full panel of roughly 83,000, 20% have a hit.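 Plates (96-well) were seeded with cells, treated with compound at one concentration, and incubated for 48 hours before percent growth was determined.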 The source made the active and inactive calls. How the source made its calls: active means growth percent below 10; inactive means the rest.

Legend:
Experiment in all cases: NCI-60 one-dose screen, 48 h (100 = growth as untreated, 0 = no growth, -100 = all killed)
Conditions in all cases: 10 µM unless noted
HCT-15 colon = tested on: HCT-15 colon
HT29 colon = tested on: HT29 colon
SNB-75 CNS = tested on: SNB-75 CNS
SNB-19 CNS = tested on: SNB-19 CNS
PC-3 prostate = tested on: PC-3 prostate
SK-MEL-5 melanoma = tested on: SK-MEL-5 melanoma
UACC-62 melanoma = tested on: UACC-62 melanoma
LOX IMVI melanoma = tested on: LOX IMVI melanoma
SK-MEL-28 melanoma = tested on: SK-MEL-28 melanoma
EKVX NSCLC = tested on: EKVX NSCLC
SN12C renal = tested on: SN12C renal
UO-31 renal = tested on: UO-31 renal
TK-10 renal = tested on: TK-10 renal
ACHN renal = tested on: ACHN renal
CAKI-1 renal = tested on: CAKI-1 renal
A498 renal = tested on: A498 renal
CCRF-CEM leukemia = tested on: CCRF-CEM leukemia
MOLT-4 leukemia = tested on: MOLT-4 leukemia
SK-MEL-2 melanoma = tested on: SK-MEL-2 melanoma
U251 CNS = tested on: U251 CNS

Measured: growth

CCCn1c(NC(=O)c2cccc(C(N)=O)c2)nc2cc(CN3CCCCC3)ccc21
inactive: HCT-15 colon 77.9% | HT29 colon 87.1% | SNB-75 CNS 133% | SNB-19 CNS 113% | PC-3 prostate 77% | SK-MEL-5 melanoma 88% | UACC-62 melanoma 113% | LOX IMVI melanoma 96.5% | SK-MEL-28 melanoma 112% | EKVX NSCLC 100% | SN12C renal 89% | UO-31 renal 67.5% | TK-10 renal 92.6% | ACHN renal 77.8% | CAKI-1 renal 53.3% | A498 renal 170% | CCRF-CEM leukemia 94.7% | MOLT-4 leukemia 94.8%

CC(=O)C[n+]1cccc2c3ccccc3ccc21
inactive: HCT-15 colon 97.5% | HT29 colon 93.4% | SNB-75 CNS 113% | SNB-19 CNS 69.8% | PC-3 prostate 85.1% | SK-MEL-5 melanoma 56.6% | UACC-62 melanoma 73.3% | LOX IMVI melanoma 99.8% | SK-MEL-28 melanoma 95.6% | SK-MEL-2 melanoma 106% | EKVX NSCLC 56.6% | SN12C renal 80.1% | UO-31 renal 83% | TK-10 renal 101% | ACHN renal 92.1% | CAKI-1 renal 94.1% | A498 renal 110% | CCRF-CEM leukemia 65.5% | MOLT-4 leukemia 53.9%

COc1ccc(-c2cc(C(=O)N=Nc3c(O)[nH]c4ccc(Cl)cc34)c3ccccc3n2)cc1OC
inactive: HCT-15 colon 101% | HT29 colon 117% | SNB-75 CNS 118% | SNB-19 CNS 97.1% | U251 CNS 100% | PC-3 prostate 103% | SK-MEL-5 melanoma 111% | LOX IMVI melanoma 90.9% | SK-MEL-28 melanoma 110% | EKVX NSCLC 90.1% | SN12C renal 96.4% | UO-31 renal 81.8% | TK-10 renal 116% | ACHN renal 105% | CAKI-1 renal 95.2% | A498 renal 167% | CCRF-CEM leukemia 112% | MOLT-4 leukemia 118%

O=C(Cn1c(/C=C/c2ccc([N+](=O)[O-])cc2)nc2ccccc2c1=O)Nc1ccccc1
inactive: HCT-15 colon 85.8% | HT29 colon 45.8% | SNB-75 CNS 38.5% | U251 CNS 69.4% | PC-3 prostate 85.1% | SK-MEL-5 melanoma 82.6% | UACC-62 melanoma 69.6% | LOX IMVI melanoma 58.4% | SK-MEL-28 melanoma 76.1% | SK-MEL-2 melanoma 74.7% | EKVX NSCLC 79.9% | SN12C renal 61.6% | UO-31 renal 90.4% | TK-10 renal 95.3% | ACHN renal 47.8% | CAKI-1 renal 57.3% | A498 renal 143% | CCRF-CEM leukemia 101% | MOLT-4 leukemia 107%

COc1cc(C=O)ccc1OC(=O)c1cc(-c2ccc(C)cc2)n(-c2ccc(S(C)(=O)=O)cc2)n1
inactive: HCT-15 colon 96.7% | HT29 colon 113% | SNB-75 CNS 104% | U251 CNS 100% | PC-3 prostate 100% | SK-MEL-5 melanoma 100% | UACC-62 melanoma 91.4% | LOX IMVI melanoma 98.8% | SK-MEL-28 melanoma 113% | SK-MEL-2 melanoma 108% | EKVX NSCLC 98.8% | SN12C renal 99.2% | UO-31 renal 85.6% | TK-10 renal 126% | ACHN renal 104% | CAKI-1 renal 93.5% | A498 renal 143% | CCRF-CEM leukemia 96.9% | MOLT-4 leukemia 91.4%

COc1cc(/C=C/C(=O)c2cnn(-c3cc(=O)[nH]c4ccc(C)cc34)c2C)cc(OC)c1OC
active: HCT-15 colon -38.7% | HT29 colon -67.3% | PC-3 prostate 5.99% | SK-MEL-5 melanoma -95.2% | UACC-62 melanoma -71.9% | LOX IMVI melanoma -92% | SK-MEL-28 melanoma -77.2% | SK-MEL-2 melanoma -73.1% | EKVX NSCLC -9.39% | UO-31 renal -45.8% | ACHN renal -8.39% | A498 renal 8.36% | CCRF-CEM leukemia -22.2% | MOLT-4 leukemia -8.06%
inactive: SNB-75 CNS 45.1% | SN12C renal 10.4% | TK-10 renal 37.8% | CAKI-1 renal 16.4%

O=C1/C(=C/c2cnc(-c3ccccc3)s2)SC(=S)N1Cc1ccc2c(c1)OCO2
inactive: HCT-15 colon 81.2% | HT29 colon 111% | U251 CNS 42% | PC-3 prostate 97.9% | SK-MEL-5 melanoma 96.9% | UACC-62 melanoma 61.5% | LOX IMVI melanoma 66.6% | SK-MEL-28 melanoma 103% | EKVX NSCLC 79.3% | SN12C renal 72.9% | UO-31 renal 86.5% | TK-10 renal 78.4% | ACHN renal 42.1% | CAKI-1 renal 37.3% | A498 renal 45.2% | CCRF-CEM leukemia 87.2% | MOLT-4 leukemia 99.2%
active: SNB-75 CNS -30.1%

COc1ccc(-c2cc(-c3cc(C(C)C)c(O)cc3C)nn2-c2ccc(S(N)(=O)=O)cc2)cc1
active: HCT-15 colon 3.06% | SNB-75 CNS -0.16%
inactive: HT29 colon 88.4% | U251 CNS 14.4% | PC-3 prostate 49.3% | SK-MEL-5 melanoma 48.6% | UACC-62 melanoma 21.5% | LOX IMVI melanoma 22.6% | SK-MEL-28 melanoma 58.8% | EKVX NSCLC 61.1% | SN12C renal 16% | UO-31 renal 39.1% | TK-10 renal 58% | ACHN renal 55.8% | CAKI-1 renal 63.9% | A498 renal 87.7% | CCRF-CEM leukemia 12.2% | MOLT-4 leukemia 14.7%

O=CNc1ccc(-n2cnc3cc(-c4ccc(O)cc4)ccc32)cc1
inactive: HCT-15 colon 74% | HT29 colon 111% | SNB-75 CNS 59.3% | U251 CNS 84.6% | PC-3 prostate 88.1% | SK-MEL-5 melanoma 79.4% | UACC-62 melanoma 99.2% | LOX IMVI melanoma 93.7% | SK-MEL-28 melanoma 92.9% | SK-MEL-2 melanoma 115% | EKVX NSCLC 106% | SN12C renal 71.7% | UO-31 renal 61% | TK-10 renal 108% | ACHN renal 65.4% | A498 renal 135% | CCRF-CEM leukemia 76.4% | MOLT-4 leukemia 77.3%

CCN(C(=O)CN1C(=O)/C(=C/c2ccco2)SC1=S)C1CCS(=O)(=O)C1 (stereo not given)
inactive: HCT-15 colon 88.8% | HT29 colon 102% | SNB-75 CNS 75.3% | U251 CNS 104% | PC-3 prostate 109% | SK-MEL-5 melanoma 91.9% | UACC-62 melanoma 92.6% | LOX IMVI melanoma 90.6% | SK-MEL-28 melanoma 98% | SK-MEL-2 melanoma 99.2% | EKVX NSCLC 98% | SN12C renal 106% | UO-31 renal 83.6% | TK-10 renal 121% | ACHN renal 114% | CAKI-1 renal 91.4% | A498 renal 105% | CCRF-CEM leukemia 105% | MOLT-4 leukemia 103%

Nc1nn2c(-c3cc4cc(Br)ccc4oc3=O)ccnc2c1N=Nc1ccccc1
inactive: HCT-15 colon 53.4% | HT29 colon 22.4% | PC-3 prostate 14.4% | UACC-62 melanoma 31.6% | LOX IMVI melanoma 18% | SK-MEL-28 melanoma 52.5% | SK-MEL-2 melanoma 16.1% | EKVX NSCLC 36.4% | UO-31 renal 30.2% | TK-10 renal 39.9% | CAKI-1 renal 15.1% | CCRF-CEM leukemia 94.5% | MOLT-4 leukemia 87.1%
active: SNB-75 CNS -59.8% | U251 CNS -11.2% | SK-MEL-5 melanoma -20.8% | SN12C renal -24.4% | ACHN renal 0.225% | A498 renal -17%

COc1ccc(-c2cc(C(=O)N=Nc3c(O)[nH]c4ccc(Cl)cc34)c3ccccc3n2)cc1
active: HCT-15 colon -42.2% | HT29 colon -17.3% | U251 CNS -64.1% | LOX IMVI melanoma -29.8% | ACHN renal -6.95%
inactive: SNB-75 CNS 62.9% | PC-3 prostate 48% | SK-MEL-5 melanoma 93% | UACC-62 melanoma 73.2% | SK-MEL-2 melanoma 63.4% | EKVX NSCLC 21.3% | SN12C renal 51.4% | UO-31 renal 80.6% | TK-10 renal 116% | CAKI-1 renal 44.6% | A498 renal 148% | CCRF-CEM leukemia 85.7% | MOLT-4 leukemia 68.8%

COc1sc(/C=N/NC(=O)c2[nH]c3ccc(Br)cc3c2-c2ccccc2)cc1Cl
active: HCT-15 colon -26.2% | HT29 colon -52.8% | SNB-19 CNS -46% | U251 CNS -40.7% | PC-3 prostate 4.59% | SK-MEL-5 melanoma -91.1% | UACC-62 melanoma -30.6% | LOX IMVI melanoma -91.7% | SK-MEL-28 melanoma -33.1% | SK-MEL-2 melanoma -9.93% | EKVX NSCLC -12.3% | SN12C renal -26.6% | UO-31 renal -5.09% | TK-10 renal 9.67% | ACHN renal -67.9% | CAKI-1 renal -46.4% | A498 renal 9.37% | CCRF-CEM leukemia 9.12% | MOLT-4 leukemia -3.08%

N#Cc1cc(-c2ccnc(Nc3ccc(N4CCN(C5COC5)CC4)cc3)n2)ccc1N1CCCC1
inactive: HCT-15 colon 41.9% | HT29 colon 18.6% | SNB-75 CNS 15.7% | U251 CNS 75.7% | PC-3 prostate 64.4% | SK-MEL-5 melanoma 62.2% | UACC-62 melanoma 87.1% | LOX IMVI melanoma 40% | SK-MEL-28 melanoma 77.2% | SK-MEL-2 melanoma 84.5% | EKVX NSCLC 90.9% | SN12C renal 52.1% | UO-31 renal 30.5% | TK-10 renal 66.9% | ACHN renal 50.3% | CAKI-1 renal 18.1% | A498 renal 71.2% | CCRF-CEM leukemia 43.4% | MOLT-4 leukemia 40.4%

COc1ccc(N=Nc2c(N)nn3c(N)c(C#N)c(-c4ccc(F)cc4)nc23)cc1
inactive: HCT-15 colon 86.1% | HT29 colon 84.6% | SNB-75 CNS 82.4% | U251 CNS 48.7% | PC-3 prostate 67% | SK-MEL-5 melanoma 34.7% | LOX IMVI melanoma 75.1% | SK-MEL-28 melanoma 90.5% | SK-MEL-2 melanoma 110% | EKVX NSCLC 72.6% | SN12C renal 61.3% | UO-31 renal 50.6% | TK-10 renal 66.7% | ACHN renal 53.5% | CAKI-1 renal 58.6% | A498 renal 155% | CCRF-CEM leukemia 86.7% | MOLT-4 leukemia 77.6%

COc1ccc(NC(=O)NN2C(=O)c3ccccc3N(C)C2c2ccc(OC)cc2)cc1 (stereo not given)
inactive: HCT-15 colon 103% | HT29 colon 109% | SNB-75 CNS 91% | U251 CNS 105% | PC-3 prostate 89.2% | SK-MEL-5 melanoma 92.6% | UACC-62 melanoma 78.1% | LOX IMVI melanoma 98.1% | SK-MEL-28 melanoma 102% | SK-MEL-2 melanoma 95.3% | EKVX NSCLC 100% | SN12C renal 103% | UO-31 renal 75.3% | TK-10 renal 97.2% | ACHN renal 106% | A498 renal 108% | CCRF-CEM leukemia 98.7% | MOLT-4 leukemia 96.4%
